Assay results as given in PubChem BioAssay AID1527 (The Scripps Research Institute Molecular Screening Center, 2009).
Screen size: about 290,000 compounds; about 2,600 (0.9%) were called active. This is one part of a sample in which actives are shown more often than they occur.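 How the source made its calls: active means inhibition above the mean of all tested compounds plus 3 SD, cutoff set per screening run (cut at about 7.5% in these data); inactive means the rest.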

These compounds were tested on VIM-2 metallo-beta-lactamase (Pseudomonas aeruginosa) (assay: VIM-2 metallo-beta-lactamase inhibitors, primary screen, biochemical, epi-absorbance readout, Pseudomonas aeruginosa enzyme (AID 1527;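 further: red hydrolysis product quenches plate fluorescence so inhibitors raise well fluorescence; 0% = enzyme with DMSO and 100% = DMSO without enzyme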)). Conditions: purified VIM-2, nitrocefin hydrolysis, epi-absorbance fluorescence; at 5.6 µM; active compounds read high.
With `CNC(=O)c1cc2c(ccc3ccccc32)oc1=N` the inhibition was 0.24% (inactive).
For `CCCC1=Nc2cc(C(=O)NCCN3CCCC3)ccc2Sc2ccccc21`, the inhibition was -3.66% (inactive).
With `O=C(COC(=O)c1c2c(nc3ccccc13)/C(=C\c1cccs1)CCC2)Nc1ccccc1Cl` the inhibition was -4.79% (inactive).
In the case of `COc1ccc(C(=O)Nc2ccc(C3(C#N)CCCC3)cc2)cc1OC`, the inhibition is reported as -1.46% (inactive).
For `COC(=O)c1ccc(NC(=O)c2cc3c(CO)cnc(C)c3oc2=Nc2cccc(C(N)=O)c2)cc1`, the inhibition was -0.03% (inactive).
`O=C(NC(=S)Nc1ncccn1)c1ccccc1Br` was tested, and the inhibition was -1.46% (inactive).
In the case of `Cc1cc(C)c2nc3nc(C)cc(C)c3c(N)c2c1`, the inhibition is reported as 23.4% (active).
`Brc1cc(/C=N/n2cnnc2)oc1Br` was tested, and the inhibition was -2.87% (inactive).
With `CCCCc1cc(=O)oc2c(C)c(OCC(=O)N3CCC(C(N)=O)CC3)ccc12` the inhibition was -1.28% (inactive).
`CNC[C@H](CC1CCCCC1)NC[C@H](NCCC1CCCC1)[C@H](C)O` was tested, and the inhibition was 2.09% (inactive).
With `CC(NC(=O)C1CCCN(S(=O)(=O)c2ccc(-n3cnnn3)cc2)C1)c1ccc(F)cc1` (stereo not drawn) the inhibition was 1.19% (inactive).
With `O=C(Nc1ccc(-n2ccnc2P(=O)(O)c2ccccc2)cc1)c1ccccc1Br` the inhibition was 21.4% (active).
`CCOc1c(Br)cc(/C=C2\C(=O)N(CCC#N)N=C2C)cc1OC` was tested, and the inhibition was 0.69% (inactive).
`CCOC(=O)N1CCN(Cc2nnc(-c3ccccc3Cl)o2)CC1` was tested, and the inhibition was -1.67% (inactive).
`CCOC(=O)c1oc2c(CN3CCN(C)CC3)c(O)ccc2c(=O)c1-c1ccc(Br)cc1` was tested, and the inhibition was 2.09% (inactive).
For `CCC(C)c1ccc(NC(=S)N2CCCC2)cc1` (stereo not drawn), the inhibition was -4.58% (inactive).
`CCCc1ccc(OCCNC(=O)c2ccco2)cc1` was tested, and the inhibition was 33.4% (active).
For `Clc1ccc(C2=CSC3=Nc4cccc5cccc(c45)N23)cc1`, the inhibition was 1.95% (inactive).
With `Cc1sc2ncn(CC(=O)NCCCC(=O)NCc3ccc(F)cc3)c(=O)c2c1C` the inhibition was 0.04% (inactive).
For `CCc1ccc(N(CC(=O)NCc2cccnc2)S(=O)(=O)c2ccccc2)cc1`, the inhibition was -2.09% (inactive).
In the case of `O=C1c2ccccc2C(=O)c2c1cccc2N1CCN(CCO)CC1`, the inhibition is reported as 8.84% (active).
In the case of `O=C1Nc2cc(C(=O)N3CCC(N4CCCCC4)CC3)ccc2S/C1=C\c1ccccc1`, the inhibition is reported as 27.9% (active).
With `Cn1c(C(=O)NCCc2ccsc2)cc2c(=O)n(C)c3ccccc3c21` the inhibition was 4.63% (inactive).
`COc1cc(C)cc(CN2CCC(Cc3ccccc3)CC2)c1O` was tested, and the inhibition was -1.32% (inactive).
With `Fc1ccc(-c2ccc(CNCc3ccccn3)o2)cc1Cl` the inhibition was 38% (active).
In the case of `COc1cc(/C=C2\SC(=O)NC2=O)ccc1OCc1ccc(Cl)nc1`, the inhibition is reported as -1.77% (inactive).
With `Clc1ccc(CN2CCCCCC2)cc1Cl` the inhibition was -2.14% (inactive).
`NC(=O)C1CCN(C(=O)COc2ccc3c4c(c(=O)oc3c2)CCC4)CC1` was tested, and the inhibition was 14.1% (active).
